CBFb RUNX1 block: inhibitors of human CBF-beta and RUNX1 interaction | Q01196+Q13951 | AlphaScreen CBFb-His/RUNX1-biotin binding, biochemical | Potency, µM (top dose mostly 59.8 µM), hits mostly inhibitors | 230,000 tested, under 10 active
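Read-out: AlphaScreen. Format: His-CBF-beta with biotinylated RUNX1 (30 nM each) preincubated 20 min, compound 15 min, Ni-chelate plus streptavidin beads 90 min; room temperature throughout.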
PTHR1 ag: PTHR1 (human) receptor agonism | Q03431 | HEK293 GP2 PTHR1 cells, GloSensor cAMP luminescence, 1 h | Potency, µM (doses to about 115 µM), most hits filed as activators | hit rate 0.075% among 410,000; note: nearly all actives have a fitted effect of over 55% in size
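HEK-293-derived GP2 cells expressing PTHR1 and a GloSensor cAMP reporter, 3,000/well, plated overnight, given luciferin plus IBMX (each 0.5 mM as added) for 1 h at 37 °C, then compound for 1 h at 37 °C. Luminescence was read after 15 min at room temperature.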
DRD3 agonist: agonists of human D3 dopamine receptor; D3R DiscoveRx beta-arrestin cells, luminescence, 90 min; P35462; hit rate 0.58% among 410,000; max activation, %; AID 652048; in the data active = max activation above about 30%
Target sequence (P35462 whole entry, looked up): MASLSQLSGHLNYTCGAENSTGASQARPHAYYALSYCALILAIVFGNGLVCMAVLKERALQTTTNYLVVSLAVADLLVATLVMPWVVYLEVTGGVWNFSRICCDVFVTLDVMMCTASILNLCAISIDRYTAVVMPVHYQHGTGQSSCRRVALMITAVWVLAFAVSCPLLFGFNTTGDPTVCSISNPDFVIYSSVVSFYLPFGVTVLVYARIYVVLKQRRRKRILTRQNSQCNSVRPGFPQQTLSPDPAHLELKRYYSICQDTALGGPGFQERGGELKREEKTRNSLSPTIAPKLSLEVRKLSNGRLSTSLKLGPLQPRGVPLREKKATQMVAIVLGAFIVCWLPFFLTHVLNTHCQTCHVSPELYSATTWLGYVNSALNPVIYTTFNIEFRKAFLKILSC
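Agonist mode: compounds and dopamine controls were applied to plated cells for 90 min at 37 degrees C after an overnight attachment at 1500 cells/well. Luminescent read-out followed 30 - 60 minutes at room temperature with DiscoveRx detection reagent.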
MBNL1-CUG inh: blocks human MBNL1 binding to CUG repeat RNA; Q9NR56; TR-FRET MBNL1-His/biotin-(CUG)12 binding, 665/545 ratio; Potency, µM (titrated, usually from 57.5 µM), usual class: inhibitors; hit rate 0.036% among 280,000; active = well fitted inhibition curve with a large enough effect in the signal ratio, with a control signal flat, not every such curve was filed as active; inconclusive = small, poorly fitted or top-dose-only effect, or effect the other way, or a change in a side signal; inactive = no such curve, though single readings can be large or run the other way; the % refers to the signal ratio
Target sequence (Q9NR56 whole entry, looked up): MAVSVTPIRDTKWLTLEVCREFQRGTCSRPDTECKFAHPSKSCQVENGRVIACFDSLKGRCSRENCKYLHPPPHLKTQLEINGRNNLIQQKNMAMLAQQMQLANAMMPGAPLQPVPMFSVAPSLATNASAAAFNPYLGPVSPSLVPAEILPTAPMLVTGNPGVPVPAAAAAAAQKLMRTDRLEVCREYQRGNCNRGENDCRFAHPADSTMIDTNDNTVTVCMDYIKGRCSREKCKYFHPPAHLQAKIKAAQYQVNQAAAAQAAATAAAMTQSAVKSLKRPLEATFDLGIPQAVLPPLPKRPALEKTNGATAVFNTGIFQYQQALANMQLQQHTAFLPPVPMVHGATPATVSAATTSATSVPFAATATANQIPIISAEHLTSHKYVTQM
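Compound titration spanned 92 nM–58 uM against the MBNL1-His/biotin-(CUG)12 complex. After 60 min at room temperature with 5 nM streptavidin-XL665 and 0.055 ng/ul terbium anti-His, ratiometric 665/545 nm emission (Ex 340 nm) normalized to controls.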
Integrin act MD: activators of alpha7 integrin expression for muscular dystrophy; alpha7betagal myoblasts, beta-gal FDG fluorescence, 48 h; Potency, µM (series often up to 38.3 µM), most hits filed as activators; hit rate 0.064% among 350,000; AID 624291; note: nearly all actives have a fitted effect of over 60% in size
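Alpha7betagal+/- myoblasts (passage 13) were plated 16-24 hr, then exposed to compounds (1:260 dilution of DMSO stock) for 48 hours at 37C. After MPER lysis, β-galactosidase reporter activity was read as FDG fluorescence (ex 480/em 540) after 30 minutes.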
D3 antag: D3 dopamine receptor (human) antagonism; P35462; D3R cells, DiscoveRx beta-arrestin luminescence, antagonist mode; active compounds read low; max response, negative = inhibition, %; hit rate 2.5% among 360,000; AID 652054; in the data active = max response below about -50%; inconclusive = no clear call, values can overlap the other calls
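Cells plated overnight at 1500 cells/well, then exposed to library compounds with dopamine controls for 90 minutes at 37 degrees C. DiscoveRx reagent added for 30–60 minutes at room temperature; luminescence read, quantitative HTS format.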
Numbers stand for hits; 0 = inactive; ? = inconclusive; - = not tested or not shown; [ ] = dose if it differs, or a comment. Rows were chosen to be rich in hits. Some 2.8% of all compounds tested hit in one or more screens of this group. Unless noted, calls come from the whole dose curve; as a rule, active = well fitted curve in the direction sought with a large enough effect; inconclusive = small, poorly fitted or top-dose-only effect, or another doubt; inactive = no such curve, though single readings can be large; an effect the other way counts as inactive or inconclusive.

SMILES | CBFb RUNX1 block | PTHR1 ag | DRD3 agonist | MBNL1-CUG inh | Integrin act MD | D3 antag
O=C(CSc1nc(C(F)(F)F)cc(=O)[nH]1)N1CCCCCC1 | - | 0 | 0 | - | 0 | 0
O=C(NCCC1=CCCCC1)c1[nH]c(C(F)(F)F)nc1-c1ccccc1 | - | 0 | 112 | - | - | 0
O=C(N[C@@H](Cc1ccccc1)C(=O)OCc1ccccc1)c1nc[nH]c1C(=O)NCc1ccccc1 | 0 | 0 | 0 | 0 | 0 | -75.5
COc1ccc2cc(C(=O)Nc3ccc(Cl)cc3)sc(=O)c2c1OC | 0 | 0 | 0 | 0 | 0 | -69
CN(C(=O)CSC1=Nc2ccccc2C2=NC(c3ccccc3)C(=O)N12)C1CCCCC1 (stereo not drawn) | 0 | 0 | 0 | 0 | 0 | -55.2
O=C(NCCN1CCN(c2ccccc2)CC1)Nc1cccc(Br)c1 | - | 0 | 0 | 0 | 0 | -75.1
C=CCN1CCN(C(c2ccccc2)c2nnnn2CCC(C)C)CC1 (stereo not drawn) | 0 | 0 | 0 | 0 | 0 | -82
COc1cc(/C=C2\SC(=Nc3ccccc3)N(CCc3c[nH]c4ccccc34)C2=O)ccc1OC(C)C(=O)O (stereo not drawn) | 0 | 0 | 0 | 0 | 0 | 0
CNCC(=O)N[C@@H](CCCN=C(N)N)C(=O)N[C@H](C(=O)N[C@@H](Cc1ccc(O)cc1)C(=O)N[C@H](C(=O)N[C@@H](Cc1cnc[nH]1)C(=O)N1CCC[C@H]1C(=O)N[C@@H](C)C(=O)O)C(C)C)C(C)C | - | - | 0 | - | - | -
COCCNC(=O)C1CCCN(C(=O)c2ccc3ccccc3n2)CC1 (stereo not drawn) | - | 0 | 54 | - | - | 0
O=C(Nc1ccc(F)cc1)c1ccc(CN2CCc3ccccc3C2)cc1 | - | 0 | 0 | 0 | 0 | 0
COc1ccc(N2CCN(CC(=O)Nc3nc(C)cs3)CC2)cc1 | - | 0 | 0 | 0 | 0 | 0
O=c1cc(CO)oc(CN2CCN(c3ccccc3)CC2)c1O | 0 | 0 | 0 | 0 | 0 | 0
COc1ccc(-c2cn3c(n2)sc2cc(C(=O)NCCc4ccccc4)ccc23)cc1 | - | 0 | 0 | - | - | -
Cc1ccc(N=Nc2ccc(O)c3ncccc23)cc1C | 0 | 0 | 0 | 0 | 0 | -69
OC(COCC1COc2ccccc2O1)CN1CCN(c2ccccc2)CC1 (stereo not drawn) | 0 | 0 | 32.9 | 0 | 0 | 0
COCCCNCCOCCOc1ccc(C)cc1[N+](=O)[O-] | 0 | 0 | 0 | 0 | 0 | -54
COc1ccc(C2=CC(=O)CCC2)cc1 | - | 0 | 0 | - | 0 | 0
Cc1csc2cc(-c3cccc([N+](=O)[O-])c3)c(-c3cccc([N+](=O)[O-])c3)c[n+]12 | 0 | 0 | 0 | ? | ? | -61
O=c1cnnc(SCc2ccc([N+](=O)[O-])cc2)[nH]1 | 0 | ? | 0 | ? | 0 | ?
Oc1ccc(Cl)cc1CNCc1ccc(Cl)nc1 | - | 0 | 0 | - | 0 | -65
Cc1cccc(C(=O)CC(=O)c2cc(Cl)ccc2O)c1 | 0 | 0 | 0 | 0 | 0 | -78.6
CN(C)c1ccc(/C=N/NC(=O)CCc2nc3ccccc3[nH]2)cc1 | 0 | 0 | 0 | 0 | 0 | 0
Cc1cccc(NC(=O)CN(c2ccc(F)cc2)S(C)(=O)=O)c1 | 0 | 0 | 0 | 0 | 0 | 0
CC1CCN(S(=O)(=O)c2cc(C(=O)N3CCN(c4ccccc4)CC3)ccc2Br)CC1 | - | 0 | 0 | - | 0 | 0
SMILES | CBFb RUNX1 block | PTHR1 ag | DRD3 agonist | MBNL1-CUG inh | Integrin act MD | D3 antag
COCC(=O)N(C)C[C@@H]1Oc2cc(-c3ccc(F)cc3)ccc2S(=O)(=O)N([C@H](C)CO)C[C@H]1C | - | 0 | 0 | - | 0 | 0
COc1ccc(CCNC(=O)C2(c3cccs3)CCOCC2)cc1 | - | 0 | 0 | - | - | -
CO/N=C/c1ccc(N2CCN(C(=O)c3ccc(F)cc3)CC2)c([N+](=O)[O-])c1 | 0 | 0 | 0 | ? | 0[7.66 µM] | 0
Cc1ccc(NC(=O)COC(=O)c2ccc(CN3CCCC3=O)cc2)c(Cl)c1 | - | 0 | 0 | - | 0 | 0
Cc1ccc2nc(N3CCN(Cc4nnnn4Cc4ccccc4)CC3)c(C#N)cc2c1 | 0 | 0 | 0 | 0 | 0 | -74
CCOc1ccc(Nc2nnc(SCc3nc4ccccc4c(=O)[nH]3)s2)cc1 | 0 | ? | 0 | 0 | 0 | -62
CCCCNc1c(-c2ccc(-c3ccc(C(C)=O)cc3)c(OC)c2)nc2cc(C)ccn12 | - | 0 | 0 | - | 0 | 0
N#CCSc1ncnc2ccccc12 | 0 | 0 | 0 | 0 | 0 | -54.6
O=C(Nc1cccc(C(F)(F)F)c1)c1cc(-c2ccco2)on1 | - | 0 | 0 | 0 | 0 | 0
Cc1ccc(C(=O)COC(=O)CNC(=O)C(c2ccccc2)c2ccccc2)cc1[N+](=O)[O-] | 0 | 0 | 0 | 0 | 0 | -64.4
S=c1[nH]nc(CSCCOc2ccc(Cl)cc2Cl)o1 | 0 | 0 | 0 | 0 | ? | ?
O=c1c2ccccc2sn1-c1ccc(F)cc1 | - | 0 | 0 | - | 0 | -53.6
O=c1oc2ccccc2c(Nc2ccc3ccccc3c2)c1[N+](=O)[O-] | 0 | 0 | 0 | ? | 0 | -86
COC(=O)c1cc(Cl)c(NC(=O)c2ccc(C(C)(C)C)cc2)cc1OC | 0 | 0 | 70.4 | 0 | 0[7.66 µM] | 0
O=C(c1ccccc1)c1ccc(OCCCN2CCCCC2)cc1 | 0 | 0 | 0 | 0 | 0 | -83.0
COCCNC(=O)C1CCCN(C(=O)c2cc(-c3ccccc3)cs2)CC1 (stereo not drawn) | - | 0 | 0 | - | - | 0
CCCc1nc2c3ccccc3ccn2c1Cc1cccc(F)c1 | - | 0 | 0 | - | - | -90
COCC(C)NCc1cccc2ccccc12 (stereo not drawn) | 0 | 0 | 0 | 0 | 0 | 0
CCOC(=O)Nc1ccc2c(CN3CCC(C(=O)OC)CC3)cc(=O)oc2c1 | - | 0 | 0 | 0 | 0 | 0
Cc1ccc(NS(=O)(=O)c2cc(C(=O)Nc3cccc(N(C)S(C)(=O)=O)c3)ccc2C)c(C)c1 | 0 | 0 | 43 | 0 | 0 | 0
C[C@@H]1CN([C@H](C)CO)C(=O)CCCn2cc(nn2)CO[C@H]1CN(C)C(=O)c1ccccc1 | - | 0 | 0 | - | - | 0
COC(=O)/C=c1\sc2ncnn2c1=O | 0 | 0 | 0 | ? | 0 | -69
COCCn1nnnc1C(c1ccccc1OC)N1CCN(c2ccccc2F)CC1 (stereo not drawn) | 0 | 0 | 0 | 0 | 0 | 0
Cc1ccc(S(=O)(=O)c2ccc([N+](=O)[O-])cn2)cc1 | - | 0 | 0 | ? | 0 | -75.4
